Hit rate of the full screen: of about 330,000 compounds, about 4,200 (1.3%) were called active. Another 6% or so got no clear call; they are omitted. Calls come from the whole dose curve; as a rule, active = well fitted activation curve with a large enough effect; inconclusive = small, poorly fitted or top-dose-only effect; inactive = no such curve, though single readings can be large or run the other way. The entries come from a sample that favours actives as a whole. A call without a number means that no potency is given here.
Potency is the fitted concentration of half-maximal effect.

The nature of the test: qHTS screen for small molecules that induce genotoxicity in human embryonic kidney (HEK293T) cells expressing luciferase-tagged ELG1. Note: nearly all actives have a fitted effect of over 60% in size. The note with it: HEK293T ELG1-luciferase reporter, luminescence, 16 h; series mostly up to 46 µM. The method, boiled down: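 HEK293T cells expressing luciferase-tagged ELG1 were treated with compound or DMSO for 16 hr at 37°C. Luciferase activity was then read after 30 min with ONE-Glo at room temperature; rising signal flags genetic stress.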
(Quantitative high-throughput screening tests each substance at several concentrations.)
On to `C=CCNC(=O)c1csc(-c2ccccc2)n1`, for which the Potency entry was “inactive”. As for `Cc1cccnc1CC(C)NC(=O)c1cc(COc2cncc(Cl)c2)on1` (configuration not stated), the Potency entry is “inactive”.

Turning to `Cc1ccnc(Nc2nc3ccccc3s2)n1`, the Potency is 2.06 µM (active).

`CC(Sc1nncn1C)C(=O)NCCC1=CCCCC1` (configuration not stated): the Potency result was “inactive”. On the same count and under the same terms, to `COc1ccccc1OCC(=O)O/N=C(\N)c1ccccn1` belongs 9.2 µM (active); to `O=C(Nc1sc2c(c1C(=O)O)CCC2)c1ccccc1F`, “inactive”. The same measure, in the same setting: the entry for `COc1ccc(-c2csc3nc(-c4ccccc4F)oc(=O)c23)cc1OC` is “inactive”; for `CCCSc1nc2sc3c(c2c(=O)n1-c1ccc(OC)cc1)CCN(C)C3` it is “inactive”; for `CC[C@]12c3[nH]c4ccc(Cl)cc4c3CCN1C(=O)[C@@H](CC(=O)NCCCOC)C[C@@H]2C(=O)N1CCN(C(=O)C2CC2)CC1` it is “inactive”. Same read-out and setting: to `C/C(=N\NC(=O)c1ccccc1F)c1ccccn1` belongs 3.66 µM (active). With `Cc1cc(C(=O)NCCc2ccc(Cl)cc2)n(-c2ccccc2)n1`, the Potency result is “inactive”. The same measure, in the same setting: the figure for `Cc1cc(C(=O)COC(=O)C2CC2)c(C)n1-c1ccc(F)cc1` is 2.59 µM (active); for `O=C(NCCCn1ccnc1)c1ccccc1F` it is “inactive”. For the compound `Cc1cc(C(=O)CSc2nc(N)cc(=O)[nH]2)c(C)n1-c1cccc(F)c1`, the Potency entry was “inactive”.

Regarding `CCc1c(C)nc2cc(C)[nH]n2c1=O`, the Potency entry is “inactive”. With `COC(=O)c1sc(NC(=O)c2csc3c2CCCC3)nc1C`, the Potency is 2.59 µM (active).

On to `O=C(COc1ccccc1Cl)N1CCCCCCC1`, for which the Potency entry was “inactive”. Still for that read-out and setting: the figure for `N#Cc1ccc(C2N=C(c3ccccc3)NO2)cc1` (configuration not stated) is 5.17 µM (active).

In the case of `O=C(C[n+]1cc(Br)cc2ccccc21)c1ccc(F)cc1`, the Potency entry was “inactive”. As to `Cc1ccc(NC(=O)c2cnc(SCC(=O)NCC3CCCO3)n(C)c2=O)cc1` (configuration not stated), the Potency was 20.6 µM (active). Same read-out and setting: the entry for `Cc1ccccc1SCC(=O)OCC(=O)N1CC(=O)Nc2ccccc21` is “inactive”; for `CCN(CC)Cc1cc(C(C)=O)ccc1O` it is “inactive”; for `Cc1ccc(C(=O)Oc2coc(CSc3nnc(NC(=O)c4cccs4)s3)cc2=O)cc1C` it is “inactive”. Consider `CCOC(=O)c1[nH]c2ccc(C)cc2c1N=C(C)N(C)C`, for which the Potency entry was “inactive”. `CCCC(=O)N(CCN1CCOCC1)c1nc2ccc(OCC)cc2s1`: the activity change, positive = activation was 0.969% [at 9.26 µM] (inactive). Turning to `CN(c1ccccc1)S(=O)(=O)c1cc(C(=O)N2CCN(c3ncccn3)CC2)ccc1Cl`, the Potency result was “inactive”. `COC(=O)c1ccc(CNC(=O)c2ccc(S(=O)(=O)N3CCCCCC3)cc2)cc1`: the Potency result is “inactive”. In the case of `CCCc1cc(C(=O)Nc2ccc(C(=O)OC)cc2)cs1`, the Potency entry is “inactive”. Still for that read-out and setting: the entry for `Cn1c(N)c(C(=O)COC(=O)c2cccc(S(=O)(=O)N3CCOCC3)c2)c(=O)n(C)c1=O` is “inactive”. Same read-out and setting: to `C=CCC[C@@H](Cc1ccc(F)cc1)C(=O)O[C@H](CNC(=O)[C@H](CC=C)CC(=O)N(CCO)Cc1ccccc1)c1ccccc1` belongs “inactive”; to `O=C(c1cnn(-c2ccc(Cl)cc2)c1)c1ccccc1O`, 7.3 µM (active); to `O=C(COc1ccc(F)cc1Br)NCC1COc2ccccc2O1` (configuration not stated), “inactive”. Same read-out and setting: to `O=C(Nc1ccccc1C(F)(F)F)c1cc(-c2ccc(O)cc2)on1` belongs “inactive”; to `CC(=O)c1ccc(NC(=O)CSc2nc3ccccc3c(=O)n2CCCN2CCOCC2)cc1`, “inactive”; to `COc1ccc(NC(=S)N2N=CCC2c2ccccc2)cc1` (configuration not stated), 4.11 µM (active). As for `Cc1cccc(NS(=O)(=O)c2ccc(C)c(C(=O)NCc3cccnc3)c2)c1`, the Potency entry was “inactive”. Same read-out and setting: the entry for `COc1ccc(S(=O)(=O)N(C)C[C@H]2Oc3c(NC(=O)Nc4ccc5c(c4)OCO5)cccc3C(=O)N([C@H](C)CO)C[C@@H]2C)cc1` is “inactive”; for `CCOc1ccc(C(=O)Nc2ccncc2)cc1` it is “inactive”; for `O=C(COC(=O)c1ccccn1)NNC(=O)c1ccc(Br)cc1` it is “inactive”. The same measure, in the same setting: to `CCCCCCSc1ccc(-c2nc3ccc(Cl)cn3c2NCc2ccccc2)cc1` belongs “inactive”; to `CN(CCO)c1ccc(/C=N/Nc2nncc3ccccc23)cc1`, 0.116 µM (active); to `O=C(Nc1cc(C(F)(F)F)ccc1Cl)C(=O)N1CCCCC1`, “inactive”. In the case of `Cc1ccc(C(=O)OCc2nc(N)nc(Nc3ccccc3C)n2)cc1`, the Potency result was “inactive”. For `CC1CCCCC12NC(=O)N(CC(=O)N1CCN(c3ccccc3)CC1)C2=O` (configuration not stated), the Potency result is “inactive”. On the same count and under the same terms, to `O=C(CCN1C(=O)c2ccncc2C1=O)Nc1ccc2c(c1)OCCO2` belongs “inactive”; to `Cc1noc(C)c1S(=O)(=O)N(C)C[C@H]1Oc2c(NC(=O)Nc3ccc4c(c3)OCO4)cccc2C(=O)N([C@H](C)CO)C[C@@H]1C`, “inactive”.

In the case of `CC(CNC(=O)Cn1cnc2c(OCc3ccccc3)ncnc21)c1ccccc1` (configuration not stated), the Potency entry is “inactive”. Same read-out and setting: to `CCN(C[C@H]1N[C@@](CC)(C(=O)OC)[C@H]2C(=O)N(Cc3ccccc3)C(=O)[C@@H]12)S(=O)(=O)c1ccccc1` belongs “inactive”. Regarding `CCn1nnc2cc(C(=O)Nc3ccc(C(=O)OC(C)C)cc3)ccc21`, the Potency result is “inactive”.

As for `Cc1cc(=O)n2[nH]c(-c3sccc3-n3c(C)ccc3C)cc2n1`, the Potency result was “inactive”. On the same count and under the same terms, the entry for `Cc1ccccc1C(=O)Nc1ccccc1Sc1ccccc1` is “inactive”; for `CC(C)n1cnc2c(NCc3ccccc3)cc(OCC3CCN(C)CC3)cc21` it is “inactive”; for `COc1ccc(-n2ncc3c(N4CCCc5ccccc54)ncnc32)cc1` it is 1.16 µM (active). For `O=C(Cn1cnc2c(OCc3ccccc3)ncnc21)NCc1nc2ccccc2[nH]1`, the Potency entry is “inactive”. Regarding `O=C(c1cnn2ccccc12)N1CCc2ccccc21`, the Potency was 4.11 µM (active). Same read-out and setting: the entry for `COc1ccccc1N(CCOc1ccccc1)S(=O)(=O)c1ccccc1` is “inactive”. Still for that read-out and setting: to `O=C(CSc1nnc2n1CCCN2)c1ccccc1` belongs “inactive”; to `CCCc1cc(=O)oc2c(C)c(OCC(=O)N3CCC(C(=O)O)CC3)ccc12`, “inactive”. On the same count and under the same terms, the figure for `Cc1ccc(O)c(NC(=O)c2cc(-c3ccco3)on2)c1` is 20.6 µM (active). As for `Cc1ccc2[nH]c(=O)c(COC(=O)c3ccccn3)cc2c1`, the Potency entry is “inactive”.

Regarding `CCOC(=O)C1CCCN(C(=O)CSc2nnc3nc(C)cc(C)n23)C1` (configuration not stated), the Potency entry is “inactive”. Same read-out and setting: to `CCN(C(=O)CSc1cccc[n+]1[O-])c1ccccc1` belongs “inactive”; to `CCOc1cccc(C(=O)Nc2cnn(Cc3ccccc3)c2)c1`, “inactive”; to `O=C(COC(=O)c1cccnc1Cl)Nc1ccc(S(=O)(=O)N2CCOCC2)cc1`, “inactive”. Same read-out and setting: to `CC(C)=C(NC(=O)c1ccccc1)C(=O)N/N=C(\C)c1ccccc1O` belongs “inactive”.

For the compound `CN(C)C(=O)CCc1ccc2c3c([nH]c2c1)[C@]1(CCc2ccccc2)[C@@H](C(=O)N2CCCCC2)C[C@H](CC(=O)NCCC2=CCCCC2)C(=O)N1CC3`, the Potency entry was “inactive”. On the same count and under the same terms, to `NCCN1CCN2C(=O)CN(C(=O)c3ccccc3)CC12` (configuration not stated) belongs “inactive”; to `O=C(N=C1SC2CS(=O)(=O)CC2N1c1ccccc1)c1ccccc1` (configuration not stated), “inactive”.

For `O=C(c1ccc(F)cc1)n1cc(C(=S)N2CCOCC2)c2ccccc21`, the Potency result is “inactive”. On the same count and under the same terms, to `CC(=O)c1ccc(S(=O)(=O)N2CCN(C(=O)/C=C/c3ccc4ccccc4n3)CC2)cc1` belongs “inactive”. Still for that read-out and setting: the figure for `Clc1ccc2nc(CSc3ccccc3)cn2c1` is 0.82 µM (active); for `CC(C)(C)OC(=O)C1=C(CO)CS[C@@H]2[C@H](NC(=O)Cc3ccccc3)C(=O)N12` it is “inactive”; for `CN(C)C(=O)CCc1ccc2c3c([nH]c2c1)[C@]1(C)[C@@H](C(=O)N2CCCCC2)C[C@H](CC(=O)NCCC2=CCCCC2)C(=O)N1CC3` it is “inactive”. The same measure, in the same setting: to `O=C(NCCS(=O)(=O)NCc1ccc(F)cc1)c1ccccc1` belongs “inactive”; to `Cc1ccc(Br)c(NS(=O)(=O)c2cccc(C(=O)N3CCNC(=O)C3)c2)c1`, “inactive”; to `COc1ccc(N=C(C)c2sc3ccccc3c2O)cc1`, 2.31 µM (active). As to `O=c1oc2ccccc2cc1-c1cn(-c2ccccc2)c(=S)[nH]1`, the Potency is 0.0461 µM (active). In the case of `O=C(Nc1ccc(NC(=O)c2cccs2)cc1)c1ccc2ccccc2c1`, the Potency result was “inactive”. As for `CCN(c1ccccc1)S(=O)(=O)c1ccc(C(=O)Nc2ccccc2OC)cc1`, the Potency entry was “inactive”.

For the compound `O=S(=O)(Nc1ncnc2sccc12)c1cccc(F)c1`, the Potency result was “inactive”. Same read-out and setting: to `CC(C)CNS(=O)(=O)c1ccc(C(=O)Nc2ccc3c(c2)OCO3)cc1` belongs “inactive”; to `CCCCCCCCC(=O)NCCOc1ccccc1`, “inactive”; to `C[C@H](CO)N1C[C@H](C)[C@@H](CN(C)C(=O)Nc2ccc3c(c2)OCO3)Oc2c(cccc2N(C)C)C1=O`, “inactive”.

On to `O=C1NC[C@@H](c2ccccc2)OC(=O)[C@H](Cc2ccc(F)cc2)CC/C=C/C[C@H]1CC(=O)N(CCO)Cc1ccccc1`, for which the Potency entry is “inactive”. For the compound `CC[C@]1(C(=O)OC)[C@H]2C(=O)N(Cc3ccccc3)C(=O)[C@H]2[C@H]2CN=C(SCc3ccc(C#N)cc3)N21`, the Potency entry was “inactive”. Take `O=C(COC(=O)c1cccnc1Cl)NC12CC3CC(CC(C3)C1)C2`: the Potency entry is “inactive”.

For `COc1ccc2c(Cl)c(C(=O)NCc3ccco3)sc2c1`, the Potency was 10 µM (active). On to `COc1ccccc1CSc1nc2ccccc2[nH]1`, for which the Potency is 23.1 µM (active). Same read-out and setting: the entry for `COc1ccc(OCC(=O)NNC(=O)C2CCC2)cc1` is “inactive”; for `CC(C)NC(=O)Nc1cccc2c1O[C@H](CN(C)S(=O)(=O)c1cccs1)[C@@H](C)CN([C@H](C)CO)C2=O` it is “inactive”; for `Cc1ccc(OCCCC(=O)Nc2ccc3c(c2)OCCO3)cc1` it is “inactive”. On the same count and under the same terms, the entry for `COc1cccc(CC(=O)OCC(=O)NCc2ccc3c(c2)OCO3)c1` is “inactive”; for `C/C(=N\NC(=O)Cc1ccc(F)cc1)c1ccc(F)cc1` it is “inactive”. The same measure, in the same setting: to `Nc1ccc(C(=O)Nc2ccccc2N)cc1` belongs 14.6 µM (active); to `CC1CC(=NNC(=O)C2COc3ccccc3O2)CC(C)(C)C1` (configuration not stated), “inactive”.

On to `CCCCOc1ccc(-c2nnc(-c3ccco3)o2)cc1`, for which the Potency is 3.66 µM (active). Still for that read-out and setting: the entry for `CC[C@]1(C(=O)OC)[C@H]2C(=O)N(Cc3ccccc3)C(=O)[C@H]2[C@H]2CN=C(SCc3ccccc3)N21` is “inactive”.
